Measured values reported in PubChem BioAssay AID1159580 (chemical genetic matrix, 2015).
The campaign covered roughly 5,500 compounds. About 2,000 (36%) were called active. Inconclusive results (about 18%) are left out. No stated cut-off is given here; in the data, active means normalized growth mostly below about 0.91 (no sharp cut-off); inconclusive means no clear call, values can overlap the other calls; inactive means mostly above about 0.92. Some of the results follow.

Experiment: chemical genetic growth profiling, strain panel (AID 1159580);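 further: tested at 20 µM; growth read once vehicle control cultures reached saturation at 30 °C; 1 = growth at the plate median or of vehicle wells; lower values mean less growth of the strain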
Settings: S. cerevisiae deletion strains, growth OD

Measured: normalized growth

COC(=O)[C@H](NC(=O)c1cc(-c2ccccc2)nc2ccccc12)c1ccccc1
inactive: locus YAL013W, strain DEP1, active compounds read low 1.02 | locus YAL040C, strain CLN3, active compounds read low 1.01 | locus YCL061C, strain MRC1 (second series), active compounds read low 0.998 | locus YDR363W, strain ESC2, active compounds read low 0.989 | locus YER002W, strain NOP16, active compounds read low 1.01 | locus YGR078C, strain PAC10, active compounds read low 0.984 | locus YJR075W, strain HOC1, active compounds read low 1 | locus YNL128W, strain TEP1, active compounds read low 0.996 | locus YNL153C, strain GIM3, active compounds read low 1 | locus YNL175C, strain NOP13, active compounds read low 1.01 | locus YNL197C, strain WHI3, active compounds read low 0.989 | locus YNL224C, strain SQS1, active compounds read low 1.02 | locus YNL322C, strain KRE1, active compounds read low 0.999 | locus YOR083W, strain WHI5 (second series), active compounds read low 1.06 | locus YPL055C, strain LGE1, active compounds read low 0.99 | locus YPL241C, strain CIN2, active compounds read low 0.999
